Screening data: PubChem BioAssay, National Center for Advancing Translational Sciences (NCATS)
The list is not random: actives were taken first. Their share in the collection is about 19%.
DT40 TDP1 no CPT: qHTS for Inhibitors of human tyrosyl-DNA phosphodiesterase 1 (TDP1): qHTS in cells in absence of CPT; actives 15% (n = 420,000); Potency, µM (top dose mostly 46.2 µM), actives largely listed as inhibitors; DT40 Tdp1-/- hTDP1 cells, no CPT, ATP luminescence, 48 h; note: nearly all actives have a fitted effect of over 55% in size
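Luminescent ATP content (CellTiter-Glo) served as the growth readout. Knockout chicken DT40 cells expressing human TDP1 were exposed to compounds without camptothecin for a minimum 48 hr at 37 °C.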
TGFb SMAD3 inh: qHTS for Inhibitors of TGF-b. HepG2 CAGA-GFP TGF-b/SMAD3 reporter, GFP fluorescence, 18 h; TGF-beta stimulated, 500 pg/mL final. Potency, µM (titrated, usually from 46.1 µM), hits mostly inhibitors. actives 1.2% (n = 410,000); note: nearly all actives have a fitted effect of over 65% in size
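Cell-based qHTS in HEPG2 carrying a CAGA-GFP Smad reporter; compounds added before 500 pg/mL final TGF-beta, 18 h incubation at 37 degrees C, GFP fluorescence quantified per cell by imaging cytometry.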
IL-1B inflam inh: qHTS for Inhibitors of Inflammasome Signaling: IL-1-beta AlphaLISA Primary Screen. THP-1 LPS/ATP IL-1B secretion, AlphaLISA, 16 h; active compounds read low. activity change, % at 57.5 µM. actives 4.7% (n = 360,000); in the data active = activity change below about -50%; inconclusive = mostly about -30% to -49%
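THP-1 cells pretreated 1 hr with compounds (up to 57.5 uM final), then stimulated with LPS (250 ng/mL final) plus ATP (1.25 mM final); secreted IL-1B measured by AlphaLISA after 16 hr, decreased signal indicating inhibition.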
HepG2 tox: qHTS for Inhibitors of TGF-b: Cytotox Counterscreen; Potency, µM (top dose mostly 46.1 µM), hits mostly cytotoxic; actives 0.76% (n = 410,000); AID 588856, 2011; HepG2 CAGA-GFP viability, ATP luminescence, 18 h
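HepG2 CAGA-GFP cells (1000/well, DMEM with 1% FBS) received compound, then TGF-beta at 500 pg/mL final, and were incubated 18 hours at 37 degrees C. Viability was read by CellTiter-Glo luminescence. Media-only wells were set as complete cell-killing and DMSO as no toxicity.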
ASM inhibitor: Inhibitors of Secretory Acid Sphingomyelinase (S-ASM): qHTS. placental ASM, HMU-PC fluorogenic substrate, 60 min. Potency, µM (titrated, usually from 57.5 µM), most hits filed as inhibitors. AID 504937, 2011. Sphingomyelin phosphodiesterase (Homo sapiens), P17405. actives 0.006% (n = 340,000)
Target sequence (P17405 47-631 limits assumed): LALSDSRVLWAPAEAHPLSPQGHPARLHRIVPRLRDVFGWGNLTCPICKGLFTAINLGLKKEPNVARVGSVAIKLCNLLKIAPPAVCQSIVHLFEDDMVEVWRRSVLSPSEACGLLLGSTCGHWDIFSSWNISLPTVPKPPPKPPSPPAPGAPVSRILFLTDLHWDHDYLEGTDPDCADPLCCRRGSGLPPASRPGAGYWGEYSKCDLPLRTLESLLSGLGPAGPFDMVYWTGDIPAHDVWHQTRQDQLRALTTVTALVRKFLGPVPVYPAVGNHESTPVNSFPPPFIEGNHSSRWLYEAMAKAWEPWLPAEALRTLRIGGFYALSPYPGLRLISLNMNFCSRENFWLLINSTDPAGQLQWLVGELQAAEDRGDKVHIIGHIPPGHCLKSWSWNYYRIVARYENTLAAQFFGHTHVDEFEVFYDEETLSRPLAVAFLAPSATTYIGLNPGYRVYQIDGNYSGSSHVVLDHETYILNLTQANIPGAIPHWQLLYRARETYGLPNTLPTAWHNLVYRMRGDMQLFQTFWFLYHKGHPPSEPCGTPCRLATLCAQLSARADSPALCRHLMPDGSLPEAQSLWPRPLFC
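Steps: dispense placental human ASM, pin compound, wait 10 min at room temperature, add HMU-PC0 substrate at 9 uM final, incubate 60 min at 37 °C, add stop solution raising pH to 10, read fluorescence.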
DT40 TDP1 CPT: qHTS for Inhibitors of human tyrosyl-DNA phosphodiesterase 1 (TDP1): qHTS in cells in presence of CPT | AID 686979, 2013 | actives 12% (n = 420,000) | Potency, µM (series often up to 46.2 µM), usual class: inhibitors | chicken DT40 Tdp1-/-;hTDP1 cells + 20 nM CPT, ATP luminescence, 48 h; note: nearly all actives have a fitted effect of over 55% in size
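Cell growth measured by CellTiter-Glo luminescence after a minimum 48 h, 37 C compound exposure with 20 nM CPT in Tdp1-knockout DT40 cells stably expressing hTDP1, seeded 400/well; qHTS titration format.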
Hits are given with their value; . = inactive; ? = inconclusive; / = not tested or not shown. Unless noted, calls come from the whole dose curve; as a rule, active = well fitted curve in the direction sought with a large enough effect; inconclusive = small, poorly fitted or top-dose-only effect, or another doubt; inactive = no such curve, though single readings can be large; an effect the other way counts as inactive or inconclusive.

SMILES | DT40 TDP1 no CPT | TGFb SMAD3 inh | IL-1B inflam inh | HepG2 tox | ASM inhibitor | DT40 TDP1 CPT
O=C1C(=NO)C(c2ccccc2)Oc2ccccc21 (stereo not given) | . | . | -90 | . | . | .
CCCc1nc2c3ccccc3ccn2c1Cc1ccc(C)cc1 | ? | ? | . | . | / | 21µM
COc1cccc(NC(=O)c2ccc(N3C(=O)C4CC=CCC4C3=O)cc2)c1 (stereo not given) | ? | . | . | . | . | .
Cc1cc(NC(=O)CCNS(=O)(=O)c2ccc3c(c2)CCCC(=O)N3)ccc1Br | / | . | / | . | / | /
COCCOC(=O)c1c(C)oc2ccc(NS(=O)(=O)c3ccccc3)cc12 | . | . | . | . | . | .
CN(CC(=O)Nc1ccc(OC(F)(F)F)cc1)C1CCCCC1 | . | . | ? | . | . | ?
COc1ccc2c(c1)-c1nc(NC(=O)c3cc(Cl)ccc3OC)sc1CC2 | ? | . | / | . | / | 8.2µM
Oc1c(CN2CCc3ccccc3C2)cc(Cl)c2cccnc12 | 5.8µM | 5.62µM | . | . | . | 5.8µM
COc1cccc(S(=O)(=O)NCc2ccc(C(=O)Nc3cccc(Cl)c3)cc2)c1 | 26µM | . | ? | . | ? | 21µM
COc1ccc(Nc2nc3c(S(=O)(=O)c4ccc(Br)cc4)nnn3c3ccsc23)c(OC)c1 | 20.6µM | . | / | . | / | 16.4µM
COc1ccc(CNC(=O)CN(CCC(C)C)S(=O)(=O)c2ccc3c(c2)OCCO3)cc1 | . | . | . | . | . | .
CCc1nc2c(OCCC3CCCCC3)cccn2c1N(C=O)Cc1ccccc1 | ? | ? | . | . | / | 16µM
COc1cc(/C=N/Nc2nc(Nc3ccccc3)nc(N3CCOCC3)n2)ccc1OC(=O)c1ccco1 | 4.1µM | . | ? | . | ? | 7.3µM
CCCC#Cc1ccc2c(c1)O[C@H](CN(C)S(=O)(=O)c1cccc(OC)c1)[C@H](C)CN([C@H](C)CO)S2(=O)=O | 16.4µM | ? | . | . | / | 14.6µM
COc1ccc(-c2c(NC(=O)CC(C)C)n(C)c3ccccc3c2=O)cc1OC | . | . | . | . | . | .
COCCNC(=O)c1cc(-c2ccccc2OC)on1 | 12µM | . | . | . | . | 10µM
CCOc1ccc(C(=O)NC(=S)NC2CCCC2)cc1[N+](=O)[O-] | ? | ? | . | . | . | ?
CC(=O)c1cccc(NC(=O)CSc2n[nH]c(-c3ccncc3)n2)c1 | . | . | . | . | . | .
O=c1onc(-c2ccccc2Cl)n1-c1ccccc1Cl | . | . | . | . | . | .
O=C(CCc1ccccc1)N[C@@H]1c2ccccc2CC[C@H]1OCc1ccccc1 | 12µM | . | . | . | . | ?
COC(=O)c1c(C)[nH]c(C(=O)OCC(=O)c2ccc(C)s2)c1C | ? | . | -71.9 | . | . | ?
O=C(NCc1ccccn1)[C@@H]1CCCN1C(=O)[C@@H]1CCCN1C(=O)c1cccc(Cl)c1 | . | / | . | / | / | .
CCCCCCn1c(N2CCN(c3cccc(Cl)c3)CC2)nc2c1c(=O)[nH]c(=O)n2C | 23.1µM | . | ? | . | . | ?
CSc1ccc(CNC(=O)C2(C)CCCN2CC(C)C)cc1 (stereo not given) | 16µM | . | . | . | / | 18µM
COCCNC(=O)C(c1ccc(F)cc1)N(Cc1ccccc1)C(=O)CCC(=O)Nc1nccs1 (stereo not given) | . | . | . | . | . | .
SMILES | DT40 TDP1 no CPT | TGFb SMAD3 inh | IL-1B inflam inh | HepG2 tox | ASM inhibitor | DT40 TDP1 CPT
COc1ccc(/C=C2/C(=O)ON=C2C)cc1Br | ? | . | -88.0 | . | . | ?
COC(=O)C(Cc1ccccc1)NC(=O)CNC(=O)c1ccc(Br)cc1 (stereo not given) | . | . | . | . | . | .
Cc1oc2ccc(O)c(CN(C)Cc3ccccc3)c2c1C(=O)Nc1cccc(C(F)(F)F)c1 | 5.2µM | ? | / | 10µM | / | 5.8µM
CCOc1ccc(NC(=O)CN(C)C(=O)CSCc2ccc(C)cc2)cc1OCC | ? | . | . | 5.01µM | / | ?
CCOc1ccccc1NC(=O)C(c1ccccc1)N1CCN(CC(=O)N2CCOCC2)CC1 (stereo not given) | . | . | . | . | . | 23µM
Cc1cc(NC(=O)COC(=O)c2cc([N+](=O)[O-])ccc2N2CCOCC2)ccc1Br | 16µM | . | ? | . | . | ?
O=C1CCN(S(=O)(=O)c2ccccc2)CCN1CCOCc1ccc(C(F)(F)F)cc1 | 13µM | ? | . | . | . | ?
Cc1ccc(OC(C)C(=O)Nc2cc(C)on2)cc1 (stereo not given) | . | . | . | . | . | .
CC(C)=CC(=O)N1CCC(Oc2cccc(C(=O)NCc3ccccn3)c2)CC1 | ? | . | . | . | / | .
COc1ccc(C(=O)NN/C(=N/S(=O)(=O)c2ccc(C)cc2)c2ccccc2)cc1 | . | . | . | . | . | .
CCOc1ccc(NC(=O)COC(=O)COc2cccc3c2OC(C)(C)C3)cc1 | . | . | . | . | . | .
CCOC(=O)C(CC)(CC)C(=O)/C=C/c1ccc(Br)cc1 | 16µM | . | -103 | . | . | ?
C=CCn1cccc(C(=O)Nc2ccc(OC)c(Cl)c2)c1=O | ? | . | . | . | . | .
O=C(NCCCN1CCOCC1)C1CCN(S(=O)(=O)c2cccc(Cl)c2Cl)CC1 | . | ? | . | . | . | .
CN(C1CCCCC1)S(=O)(=O)c1ccc2c(c1)CCC(=O)N2 | . | . | . | . | . | .
O=C(NCCCN=C1NS(=O)(=O)c2ccccc21)c1ccc(F)cc1 | . | . | . | . | . | .
Cc1cc(N2CCOCC2)ccc1/C=C1\SC(=O)N(C(C)C)C1=O | ? | . | . | . | . | ?
C[C@@H]1C=C(C(=O)NC2CC2)O[C@H](OCc2ccc(CO)cc2)C1 | . | . | . | . | . | .
Cc1ccc(NC(=O)CNC(=O)C23CC4CC(CC(C4)C2)C3)nc1 | . | . | . | . | / | ?
CCc1cc(Cn2nc(-c3ccccc3)cc2C(=O)NCc2cccs2)on1 | ? | ? | -73 | . | . | 16µM
O=C(CCNC(=O)c1ccc([N+](=O)[O-])cc1)Nc1cc(C(F)(F)F)ccc1N1CCOCC1 | ? | . | . | . | / | ?
